Source: PubChem BioAssay (National Center for Advancing Translational Sciences (NCATS))
This is a sample that favours compounds with a hit; in the whole collection about 11% have one here.
Pf growth 96h: inhibits malaria parasite growth, 96 h; P. falciparum luciferase reporter growth, 96 h; Potency, µM (titrated, usually from 28.7 µM), for the others: at the top dose activity change, negative = inhibition, actives largely listed as inhibitors; hit rate 6.9% among 320,000; AID 504834; further: on the % scale 0 is the no-effect control and ±100 the full control effect
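Cell-based qHTS: luciferase-tagged P. falciparum in erythrocytes (2% hematocrit, 0.05% parasitemia final) incubated with compounds for 96 hours, 37 C, 5% CO2; luciferase detection reagent then added and luminescence measured.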
Vaccinia mCherry: inhibitors of vaccinia virus infection (mCherry reporter signal). Vaccinia virus mCherry reporter infection, fluorescence. Potency, µM (highest dose often 36.5 µM), for the others: top-dose activity change, negative = inhibition, hits mostly inhibitors. hit rate 0.63% among 310,000. AID 720579; calls by dose curve; tested in A549 cells; further: on the % scale 0 is the no-effect control and ±100 the full control effect; nearly all actives have a fitted effect of over 35% in size
NS1 function inh: inhibitors of influenza NS1 protein function. Potency, µM (doses to about 46.1 µM), without a hit: at the top dose activity, positive = more growth. hit rate 0.4% among 270,000. AID 2326; calls by dose curve; further: actives are rising curves; nearly all actives have a fitted effect of over 50% in size
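OD600 was taken as the measure of yeast growth restored by compound in an NS1-expressing S. cerevisiae strain. Cells had been washed out of glucose medium and diluted 1:100 into galactose -URA medium, pH 6.0.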
HCV inh: inhibitors of hepatitis C virus infection | Huh7.5.1 HCVcc-Cre infection, luciferase reporter, 44 h | Potency, µM (top dose mostly 41.8 µM), without a hit: at the highest dose activity change, negative = inhibition, actives largely listed as inhibitors | hit rate 3.4% among 340,000 | AID 651820; further: on the % scale 0 is the no-effect control and ±100 the full control effect
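Infectious HCVcc-Cre (~0.5 moi) was added to cells just after compound, with cells seeded 4 h earlier at 1,000 per well. Luciferase activity after 44 h culture reported infection; substrate was incubated 15 min at room temperature before reading.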
Pf growth 48h: P. falciparum growth inhibition at 48 hours (one generation); P. falciparum luciferase growth in erythrocytes, 48 h; Potency, µM (series often up to 28.7 µM), for the others: at the highest dose activity change, negative = inhibition, usual class: inhibitors; hit rate 5.9% among 310,000; further: on the % scale 0 is the no-effect control and ±100 the full control effect
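Luciferase-expressing parasites in RBCs, 2% Hct / 0.1% parasitemia final; RPMI 1640 + 0.5% Albumax; 37 C, 5% CO2, one generation; luminescence read-out, lower signal = inhibition.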
VACV Venus inh: inhibitors of vaccinia virus (Venus reporter). Vaccinia virus Venus reporter expression, fluorescence. Potency, µM (titrated, usually from 36.5 µM), for inactives: at the top dose activity change, negative = inhibition, hits mostly inhibitors. hit rate 0.46% among 330,000. AID 720580; calls by dose curve; tested in A549 cells; further: on the % scale 0 is the no-effect control and ±100 the full control effect; nearly all actives have a fitted effect of over 30% in size
The depositor's hits bear a star; i = inactive; ? = inconclusive; · = no result shown; [ ] = another dose, or the depositor's remark. Unless noted, the call rests on the fitted dose curve; in most records, active means well fitted inhibition curve with a large enough effect; inconclusive means small, poorly fitted or top-dose-only effect, or another doubt; inactive means no such curve, though single readings can be large or run the other way. Potency means the concentration at half of the fitted maximal effect.

SMILES	Pf growth 96h	Vaccinia mCherry	NS1 function inh	HCV inh	Pf growth 48h	VACV Venus inh
CC(C)N(Cc1ccccc1)C(=O)CN1C(=O)COc2ccc(S(=O)(=O)N3CCCCCC3)cc21	6%	-3%	10%	?	0.83µM*	-18%
COc1cc(NC(=O)c2cc(S(=O)(=O)N3CCc4ccccc43)cn2C)cc(OC)c1OC	2%	-18%	-20%	-17%	12µM*	-16%
COc1ccc(OC)c(CCNC(=O)C(=O)Nc2ccc3nc4n(c(=O)c3c2)CCCCC4)c1	4%	·	-4%	?	4.1µM*	·
CN(c1ccc(OCC(=O)NCc2cccnc2)cc1)S(=O)(=O)c1ccc(Cl)cc1	-3%	-17%	8%	6%	-40%	-9%
Oc1ccc(C[C@H]2CNC(=S)N2CC2CCCN2C[C@H](Cc2ccc(O)cc2)N2C[C@H](Cc3ccc(O)cc3)N(CC3CCCCC3)C2=S)cc1 (stereo not given in full)	·	?	·	?	·	10µM*
O=C1CCCc2c1cc(C(=O)Nc1ccc(Br)cn1)c(=O)n2-c1ccccc1	39%	i	-8%	-19%	4.1µM*	-9%
COc1ccc(CN2CCC(CNS(=O)(=O)c3cccc(C(F)(F)F)c3)CC2)cc1	3%	-19%	-6%	11µM*	-8%	-8%
CCOc1cc(S(=O)(=O)Nc2ccccc2CC)ccc1Cl	·	-3%	-84%	10µM*	-9%	-14%
CCOc1ccc(-c2csc(NC(=O)c3ccc(S(=O)(=O)N4CCc5ccccc5C4)cc3)n2)cc1	-19%	·	1%	-21%	13%	·
CNc1nc2c(c(=O)n(C)c(=O)n2C)n1CCCc1ccccc1	?	-9%	15%	11µM*	25%	-24%
c1ccc(-c2cc(CSc3nc4ccccc4[nH]3)on2)cc1	·	·	3%	4µM*	19%	?
Cc1c(C(=O)OCC(C)(C)CN(C)C)oc2ccccc12	30%	-11%	0%	-11%	52%	-8%
COc1ccc(CN2CCC(C(=O)Nc3ccc(Oc4cccnc4)cc3)CC2)c(C)c1C	29%	·	-4%	?	7.4µM*	·
CCn1cc(CNC(=O)C2CCC(=O)N(Cc3ccccc3F)C2)cn1 (stereo not given)	?	-7%	14%	5%	44%	-10%
COc1ccccc1N1CCN(S(=O)(=O)CCNC(=O)COc2ccccc2F)CC1	·	-18%	·	·	·	-9%
O=C(NC1CCCCC1)C(=O)N(Cc1cccnc1)C(C(=O)NCc1ccco1)c1ccccc1 (stereo not given)	5.2µM*	·	·	·	-27%	·
Cc1c(NC(=O)c2c(N)sc3c2CCCC3)c(=O)n(-c2ccccc2)n1C	-5%	0%	·	5%	-18%	-10%
Cc1occc1C(=O)N1CCN(C(=O)C2CCCO2)CC1 (stereo not given)	19%	·	5%	19%	8%	·
COc1ccc([N+](=O)[O-])cc1NC(=O)Cn1ccc(C(F)(F)F)n1	-25%	i	·	?	-14%	-16%
CN(Cc1ccccc1)C(=O)c1cccc(NC(=O)Cc2cccc(NC(=O)C3CCN(C(=O)C4CC4)CC3)c2)c1	·	-15%	·	?	·	-4%
O=C1CCCc2c1[nH]c1c(Br)cccc21	50%	·	?	-18%	0%	11µM*
CCN(Cc1ccccc1)C(=O)c1nn(-c2ccc(OC)cc2)c(=O)c2c1c1ccccc1n2C	-14%	-23%	·	?	?	-15%
COC(=O)c1cn(NC(=O)C2CCCO2)c(=O)c2ccccc12 (stereo not given)	12µM*	·	?	3%	1%	·
Cc1ccc(C)c(S(=O)(=O)N2CCN(C(=O)C(C)Sc3ccccc3)CC2)c1 (stereo not given)	?	-4%	-17%	·	-6%	-21%
CCCCOC(=O)c1ccccc1C(=O)OCc1ccccc1	25%	i	·	-4%	11%	-14%
SMILES	Pf growth 96h	Vaccinia mCherry	NS1 function inh	HCV inh	Pf growth 48h	VACV Venus inh
c1ccc2nccnc2c1	·	11µM*	·	·	·	3.5µM*
S=C1SCN(Cc2ccco2)CN1Cc1ccco1	4.7µM*	?	-64%	14µM*	?	-20%
O=C(Nc1cc(S(=O)(=O)N2CCOCC2)ccc1N1CCCC1)c1cc(F)c(F)cc1Cl	2%	18%	·	5%	?	-15%
COc1cc2c(C#N)c(N3CCc4ccccc4C3)nc(N)c2c(N)n1	?	-15%	-49%	?	8.3µM*	?
Cc1ccc(C)c(S(=O)(=O)Nc2ccc(C(=O)NCCCN(C)C)cc2)c1	·	i	·	·	·	-9%
C#CCOCCOCCOCCNc1nc(N2CCN(C(=O)CCCCCCCCCCNC(=O)[C@H]([C@@H](C)CC)n3cc(CCCCN=C(N)N)nn3)CC2)nc(N2CCN(C(=O)CCCCCCCCCCNC(=O)[C@H](CCCCN)n3cc(C)nn3)CC2)n1	4.7µM*	?	·	?	3.7µM*	7.1µM*
Cc1ccc(Nc2nc(CSc3nnc(-c4cccnc4)n3-c3ccccc3C)cs2)cc1	?	?	?	32µM*	-21%	-21%
Cc1cc(C)cc(N=Cc2ccc([N+](=O)[O-])s2)c1	-17%	-21%	-63%	?	0%	-7%
Cc1ccc(S(=O)(=O)N2CCN(C(=O)COC(=O)c3ccccn3)CC2)c(C)c1	7%	-27%	·	5%	1%	-12%
CC(=O)Oc1ccc2c(=O)oc(-c3ccccc3C)nc2c1	72%	·	-54%	4%	-3%	·
O=C(C1CCN(S(=O)(=O)c2cccs2)CC1)N1CCCCC1	0%	·	-50%	9%	31%	·
CCOC(=O)c1ccc(NC(=S)Nc2cccc(C)n2)cc1	?	-1%	20%	-12%	-29%	-2%
O=C(NCCC1=CCCCC1)C1CCN(S(=O)(=O)c2cccc3nsnc23)CC1	1.9µM*	-8%	4%	4%	?	-10%
CC1(c2ccc(Cl)cc2)NC(=O)N(CC(=O)NCc2ccc(F)cc2)C1=O (stereo not given)	-2%	-23%	12%	7%	7%	-15%
CNC(=O)N(O)C1N(/N=C/c2ccccc2O)C(=S)SC1(C)C (stereo not given)	63%	?	-3%	15%	-9%	-10%
O=C(CNC(=O)c1ccc2c(c1)OCO2)N/N=C/c1cc(Br)ccc1O	30%	1.6µM*	9%	?	12%	?
CCN(CC)CCCNc1ccc(-c2nnc(-c3ccc(OCC(C)C)cc3)o2)cn1	?	-19%	-3%	8.9µM*	?	-8%
O=C(O)c1ccc(Cn2cnc3scc(-c4ccccc4)c3c2=O)cc1	34%	-28%	2%	10%	1%	-16%
COc1ccc(-c2cc([C@H](O)C3CCCCN3)c3ccccc3n2)cc1 (stereo not given in full)	·	·	8%	·	·	·
Fc1ccc(C(CCCn2nnc(-c3cccnc3)n2)c2ccc(F)cc2)cc1	-9%	?	-1%	?	15µM*	?
CC(=O)CCc1c[nH]c2c(C(=O)O)cccc12	12µM*	·	?	2%	22%	-5%
NC(=S)N=Nc1c(O)n(CC(=O)Nc2ccccc2)c2ccccc12	21%	·	5%	5%	12%	·
Cc1cccc(N2CCN(C(=O)CCCn3ncn4c(cc5occc54)c3=O)CC2)c1C	·	?	·	·	·	-16%
